# Measured values from PubChem BioAssay (NCI).
# Compounds without any hit were thinned out: in the full panel of roughly 79,000, 15% have a hit. Values without a mark were called inactive. The source made the active and inactive calls. Rule as the data show it: active = growth inhibition above about 70%; inactive = the rest.
# Experiment: NCI Yeast Anticancer Drug Screen. Data for the bub3 strain (AID 167)
# Details: S. cerevisiae bub3 mutant strain, at 50.0 µM (retest, dose inferred, filed as 5.0), hits give high values
# Outline: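 Steps: expose the mutant yeast strain to compound; grow alongside vehicle-treated cultures; measure growth; express inhibition against the vehicle cultures.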
row,Structure (SMILES),growth inhibition
1,CCN(CC)CCOC(=O)C1CCCCC1C(=O)C1CCCCC1 (stereo not drawn),14%
2,O=c1c2cc(Br)ccc2ncn1COCc1ccccc1,-21%
3,C=C1C(=O)OC2C1CCC(=C)C1CC(O)C(=C)C12 (stereo not drawn),65%
4,CCC(CC)=NNc1ccc([N+](=O)[O-])cc1,42%
5,CCN(CC)CCNc1ccc(C)c2oc3ccc(O)cc3c(=O)c12,41%
6,CCOC(=O)C[P+](c1ccc(C)cc1)(c1ccc(C)cc1)c1ccc(C)cc1,88% (active)
7,Cc1ccc(C)c(C(=O)/C=C/C(=O)O)c1,98% (active)
8,CCCC/C=C(/CCCCOCOCCOC)[Si](C)(C)C,-9%
9,C=C1C2Oc3ccccc3C1N(c1ccccc1)O2 (stereo not drawn),26%
10,NC(=O)N/N=C1/CC2CCCCC2c2ccccc21 (stereo not drawn),94% (active)
11,CC(CCN)(CCN)[N+](=O)[O-],-1%
12,COC(=O)/C=C(\NC1CC(OC2C[C@](O)(C(C)=O)Cc3c(O)c4c(c(O)c32)C(=O)c2c(OC)cccc2C4=O)OC(C)C1O)C(=O)OC (stereo partly drawn),98% (active)
13,CCOc1ccc(N=Nc2ccccc2)cc1,-39%
14,O=C(CNS(=O)(=O)Cc1ccccc1)NCC(=O)NNc1ccccc1,53%
15,CC1(C)c2ccccc2Cc2cc3ccccc3nc21,98% (active)
16,CC(=O)Nc1ccc(C(C)(C)c2ccc(C)cc2)cc1,97% (active)
17,CC[C@]1(O)C[C@H]2[C@@H]3CCc4cc(OC)ccc4[C@H]3CC[C@]2(C)[C@H]1O,97% (active)
18,CCCCSc1nc2c([nH]1)c(=S)n(C)c(=S)n2C,92% (active)
